According to the supplement of paper PMC11732987, “Enantioselective OTUD7B fragment discovery through chemoproteomics screening and high-throughput optimisation” (Communications Chemistry, 2025):

Target: USP14 (UniProt P54578)
Experiment: log2 ratio of Biotin-Ahx-Ub-VS probe labelling (fragment/DMSO); higher = less target engagement (more negative = stronger competition), active = hit call of the paper (q ≤ 0.05, log2 ratio ≤ -1)
Conditions: compound concentration: 200 uM; treatment time: 3 h
Procedure: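 Competitive ABPP in HEK293T cell lysate. Lysates were treated with each chloroacetamide fragment at 200 µM for 3 h, then with Biotin-Ahx-Ub-VS (0.5 µM, 1 h), NeutrAvidin-enriched and analysed by diaPASEF LC-MS/MS. Protein LFQ was median-normalised; average log2 ratio is fragment/DMSO from an unpaired t-test (n=3 treated, n=44 DMSO). Hits: q ≤ 0.05, log2 ratio ≤ -1, unique peptides ≥ 2.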

Chain of USP14 (P54578 whole entry, the tested form may be a part): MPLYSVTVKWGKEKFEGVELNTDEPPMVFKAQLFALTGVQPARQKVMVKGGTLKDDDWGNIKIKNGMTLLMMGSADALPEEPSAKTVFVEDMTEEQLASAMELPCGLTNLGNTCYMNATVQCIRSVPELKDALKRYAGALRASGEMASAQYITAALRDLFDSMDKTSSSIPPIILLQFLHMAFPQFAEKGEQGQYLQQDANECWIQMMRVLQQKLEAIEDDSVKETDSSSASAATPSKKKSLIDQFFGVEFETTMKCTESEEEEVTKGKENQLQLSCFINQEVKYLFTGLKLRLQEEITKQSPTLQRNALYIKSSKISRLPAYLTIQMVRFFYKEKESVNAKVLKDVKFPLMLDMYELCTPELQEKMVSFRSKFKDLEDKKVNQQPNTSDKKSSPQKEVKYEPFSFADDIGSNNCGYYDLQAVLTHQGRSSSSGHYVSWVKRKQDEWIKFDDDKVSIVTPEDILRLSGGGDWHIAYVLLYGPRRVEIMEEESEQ

log2 ratio of Biotin-Ahx-Ub-VS probe labelling, inactive:
O=C(CCl)N(C1=CCCCC1)C1CC1 -0.423, O=C(CCl)N1CCOCC1C1CC1 (stereo not given) -0.212, O=C(CCl)N1CCC2(CCC(O)CC2)CC1 0.0657, Cc1c(NC(=O)CCl)c(=O)n(-c2ccccc2)n1C -0.215, O=C(CCl)NC1CCS(=O)(=O)c2ccccc21 (stereo not given) -0.152, O=C(CCl)Nc1nc(-c2cccs2)cs1 0.15, NC(=O)C1CCCCN1C(=O)CCl (stereo not given) -0.15, C[C@H]1CN(C(=O)CCl)CCN1C(=O)c1cnn(C)c1.Cl -0.0358, Cl.O=C(CCl)N[C@H]1C[C@@H](n2cccn2)C1 -0.208, O=C(CCl)NCC1(c2ccccc2)CC1 0.0125, Cc1ccc(CNC(=O)CCl)nc1C.Cl -0.372, CC(NC(=O)CCl)c1cccc2ccccc12 (stereo not given) -0.209, COc1ccc(CN(C)C(=O)CCl)cc1 -0.544, O=C(CN1CCN(C(=O)CCl)CC1)Nc1cccc(F)c1 -0.0714, C/C(=C\CNC(=O)CCl)c1cnn(C)c1.Cl -0.247, Cc1nnc(C(NC(=O)CCl)c2ccccc2)n1C (stereo not given) 0.163, COCC[C@@H](NC(=O)CCl)c1ccccc1 0.0709, Cl.O=C(CCl)N1CCC(Cc2nccs2)C1 (stereo not given) -0.2, O=C(CCl)N1CCN2C(=O)CCC2C1 (stereo not given) 0.0904, Cc1ccc(C)c(Oc2ccc(CNC(=O)CCl)cn2)c1.Cl -0.371, Cl.Cn1ncc2c1CC(NC(=O)CCl)CC2 (stereo not given) 0.136, Cc1ccc2nnc(CNC(=O)CCl)n2c1 0.17, CCN(C(=O)CCl)C1CCCCC1 -0.0238, O=C(CCl)N1CCC(=C(F)CO)C1 0.054, COc1cc(Cl)c(C)cc1NC(=O)CCl -0.458, O=C(CCl)N1CCC(c2noc3cc(F)ccc23)CC1 -0.337, Cc1ccc(N(CCC#N)C(=O)CCl)cc1C -0.623, Cl.Cn1nc2c(c1CNC(=O)CCl)CCCC2 -0.00316, Cc1cccnc1NC(=O)C1CCN(C(=O)CCl)CC1.Cl -0.377, Cl.O=C(CCl)N1CCn2cncc2C1 -0.259, Cc1nc(CNC(=O)CCl)c2ccccn12.Cl 0.113, NC(=O)C1CCCN(C(=O)CCl)C1 (stereo not given) -0.153, O=C(CCl)N1CCC(O)(Cc2ccc(F)cc2)C1 (stereo not given) 0.271, Cc1ccccc1OCC(=O)N1CCN(C(=O)CCl)CC1 -0.131, Cc1n[nH]c(=O)c2c(NC(=O)CCl)oc(C)c12 0.0281, Cl.O=C(CCl)N1CCCC(c2ncc[nH]2)C1 (stereo not given) -0.141, Cl.Cn1c(CNC(=O)CCl)nc2cccnc21 -0.0826, O=C(CCl)N1CCOC2(CCC2)C1 0.0484, CN(CCC(O)c1ccc(Br)cc1)C(=O)CCl (stereo not given) -0.442, Cc1ccc(N(C(=O)CCl)C2C=CS(=O)(=O)C2)cc1 (stereo not given) -0.0859
